Source: PubChem BioAssay
Values joined by “and” are separate entries in the source; they are usually repeats but may differ in a detail not shown here. Equal entries are not always repeated. Results filed as inconclusive are left out. Active and inactive are the calls of the source.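 The calls were made as follows, unless noted: active = inhibition above the screen-wide mean plus 3 SD, about 51%; inactive = the rest.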

Key:
[1] = rapamycin-like changes in RPL19A-GFP expression – cell-based, S. cerevisiae, multiplex flow cytometry, primary screen (AID 1862; in the data active = percent of DMSO control GFP below about 86%;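 also: lower values mimic rapamycin by blocking the RPL19A rise seen in DMSO cells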); settings: S. cerevisiae RPL19A-GFP strain, flow cytometry fluorescence, 3 h; at 10 µM; stronger effect = lower value
[2] = TOR pathway GLN3 branch reporter MEP2-GFP changes – S. cerevisiae, multiplex flow cytometry, primary screen (AID 1867;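 active = GFP response, as percent of the DMSO control, above the screen-wide mean plus 3 SD, about 139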;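 also: median GFP channel fluorescence of barcode-gated MEP2-GFP cells measured by flow cytometry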); settings: S. cerevisiae MEP2-GFP strain, 3 h, at 10 µM, stronger effect = higher value, 100% means same as DMSO wells
[3] = TOR pathway RTG branch CIT2 reporter changes – S. cerevisiae, GFP fusion, multiplex flow cytometry, primary screen (AID 1870;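 active = percent response above a set limit, the screen-wide mean plus 3 SD, cut at about 130% in these data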;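 also: barcoded CIT2-GFP strain pooled with four other GFP strains with rapamycin as positive control; median GFP fluorescence per well over plate mean of DMSO wells so 100% = DMSO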); settings: S. cerevisiae CIT2-GFP expression, 3 h, at 10 µM, stronger effect = higher value
[4] = TOR pathway LAP4-GFP level changes – S. cerevisiae, multiplex flow cytometry, primary screen (AID 1873;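 active = GFP signal, as percent of the solvent control, above the screen mean plus 3 SD, about 149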); settings: S. cerevisiae LAP4-GFP expression, 3 h, at 10 µM, stronger effect = higher value
[5] = yeast AGP1-GFP level changes, GLN3 branch – cell-based, multiplex flow cytometry, S. cerevisiae, primary screen (AID 1887;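 active = GFP signal above the screen-wide mean plus 3 SD, that is over about 124.5% of the solvent control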;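 also: AGP1-GFP fusion strain of S. cerevisiae within a five-strain barcoded multiplex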); settings: 3 h, at 10 µM, stronger effect = higher value
[6] = reduced mouse 2C T cell binding to pMHC/ICAM-1 vesicles – MLPCN validation set, flow cytometry, LFA-1/ICAM-1 modulator project, pilot screen (AID 2523;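 active = response below a set limit, under 55% cells CD8-positive and vesicle-bound, and CD8 cells' 90th-percentile brightness under 279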;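 as to vesicle binding response: mean PE anti-B7-1 fluorescence of CD8+ cells relative to row control; 100% = QL9-loaded vesicles with DMSO vehicle in the same plate row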); settings: 2C mouse CD8+ T cells, at 7 µM, stronger effect = lower value; double positive events: measured here: CD8+/vesicle+ event percentage
[7] = target: Integrin beta-1 (Homo sapiens) + Integrin alpha-4 (Homo sapiens) (UniProt P13612+P05556); experiment: alpha4beta1 integrin LIBS antibody binding reduction – U937 cells, HUTS-21 mAb, flow cytometry, validation set, VLA-4 allosteric modulator project, pilot screen (AID 2674;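 active = inhibition above 50%, about 3 SD of the validation set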;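 also: antibody binding induced by the VLA-4 ligand LDV present at three times its Kd; 0% = LDV ligand with antibody and no compound and 100% = antibody without LDV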); settings: HUTS-21 LIBS mAb binding, at 6.7 µM, stronger effect = higher value, binding induced by LDV ligand
[8] = calorie-restriction mimetic ROS inhibitors, yeast – validation compound set, pilot screen (AID 2706;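 active = superoxide response below 65% of plate, a cut near 3 SD across the whole screen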;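 also: yeast exposed to compound for one week at 30 degrees C before staining; 100% = mean of all compound wells on the same plate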); settings: S. cerevisiae aging, superoxide DHE fluorescence; at 10 µM; stronger effect = lower value
[9] = target: Beta-adrenergic receptor kinase 1 (Homo sapiens) (UniProt P25098); experiment: GRK2 binders displacing RNA aptamer, biochemical, validation, human GRK2, bead flow cytometry (AID 488806;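 active = aptamer binding inhibition above 30%, about 3 SD of noise from non-fluorescent compounds; inactive = inhibition at or below 30%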); settings: bead-bound GRK2, FAM-aptamer displacement, at 10 µM, stronger effect = higher value
[10] = target: Beta-2 adrenergic receptor (Homo sapiens) (UniProt P07550); experiment: agonist-induced loss of surface beta2AR – cell-based, FAP fluorogen, flow cytometry, validation set, pilot screen (AID 504459;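 active = percent response above 42, roughly 3 SD of non-fluorescent test compounds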;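 also: agonist-driven loss of surface beta2AR via internalization measured by FAP dye flow cytometry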); settings: Am2.2-beta2AR cells, at 10 µM, stronger effect = higher value
[11] = target: AP-2 complex subunit beta (Homo sapiens) (UniProt P63010); experiment: beta-arrestin/AP2 interaction blockers – biochemical, validation set, GST-AP2 beads, flow cytometry, pilot screen (AID 504541;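 active = inhibition above 54%, about 3 SD of non-fluorescent compounds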;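 also: AP2 carries R879A mutation and is captured from E. coli lysate; bead-bound FITC arrestin peptide fluorescence measuring arrestin peptide binding to AP2; 0% = DMSO wells and 100% = excess unlabeled arrestin peptide control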); settings: FITC arrestin peptide, at 10 µM, stronger effect = higher value, AP2 beta2 appendage fragment, R879A mutant
[12] = cytosolic pH regulators acting via V-ATPase – S. cerevisiae, pHLuorin, HTS validation (AID 504600; in the data active = response above about 15%;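 also: plate controls were DMSO for no effect and reference compound for full effect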); settings: V-ATPase proton transport, at 10 µM, stronger effect = higher value
[13] = system: anti-desmoglein-3 scFv antibody binding to human DSG3; experiment: blockers of pathogenic pemphigus antibody–desmoglein-3 binding – biochemical, validation compound set, bead-based, flow cytometry, pilot screen (AID 588368;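 active = binding below the plate cutoff, the plate median minus 3 SD, with a reading above zero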;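 also: signal is the median channel fluorescence of bead-bound GFP antibody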); settings: Protein G beads, DSG3-Fc, scFv-GFP binding, at 10 µM, stronger effect = lower value
[14] = Nile Red efflux blockade in pump-expressing yeast – validation compound set, multiplex, phenotypic, pilot screen (AID 588506;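 active = efflux inhibition above 0.42, the validation set average plus 4 SD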;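 also: Nile Red retained in cells so higher fluorescence means more efflux inhibition; 0 = negative control wells and 1 = enniatin B 25 µM full block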); settings: S. cerevisiae pump-expressing triplex, Nile Red efflux flow cytometry; at 10 µM; stronger effect = higher value; the pumps come from Candida albicans
[15] = target: ATP-binding cassette sub-family B member 6 (Homo sapiens) (UniProt Q9NP58); experiment: blockers of ABCB6-driven porphyrin uptake – K562-ABCB6 cells, flow cytometry, validation set, pilot screen (AID 588550); settings: K562-ABCB6 porphyrin accumulation, 1 h, at 10 µM, stronger effect = higher value;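 also: 0% = DMSO wells and 100% = benzethonium chloride 70 µM positive control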
[16] = AML differentiation inducers, ER-HoxA9 marrow cells – cell-based, GFP/MAC1 double positive, flow cytometry, validation set, primary screen (AID 588685;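 active = differentiation response of at least 50%, scaled between solvent and reference control, from cells with both markers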;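 also: compound exposure lasts four days before antibody staining and flow analysis; 0% = DMSO wells and 100% = 5 µM fulvestrant positive control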); settings: stronger effect = higher value, normalized: vehicle 0, fulvestrant 100

Integrin beta-1 (Homo sapiens) + Integrin alpha-4 (Homo sapiens), sequence (P05556 whole entry, looked up): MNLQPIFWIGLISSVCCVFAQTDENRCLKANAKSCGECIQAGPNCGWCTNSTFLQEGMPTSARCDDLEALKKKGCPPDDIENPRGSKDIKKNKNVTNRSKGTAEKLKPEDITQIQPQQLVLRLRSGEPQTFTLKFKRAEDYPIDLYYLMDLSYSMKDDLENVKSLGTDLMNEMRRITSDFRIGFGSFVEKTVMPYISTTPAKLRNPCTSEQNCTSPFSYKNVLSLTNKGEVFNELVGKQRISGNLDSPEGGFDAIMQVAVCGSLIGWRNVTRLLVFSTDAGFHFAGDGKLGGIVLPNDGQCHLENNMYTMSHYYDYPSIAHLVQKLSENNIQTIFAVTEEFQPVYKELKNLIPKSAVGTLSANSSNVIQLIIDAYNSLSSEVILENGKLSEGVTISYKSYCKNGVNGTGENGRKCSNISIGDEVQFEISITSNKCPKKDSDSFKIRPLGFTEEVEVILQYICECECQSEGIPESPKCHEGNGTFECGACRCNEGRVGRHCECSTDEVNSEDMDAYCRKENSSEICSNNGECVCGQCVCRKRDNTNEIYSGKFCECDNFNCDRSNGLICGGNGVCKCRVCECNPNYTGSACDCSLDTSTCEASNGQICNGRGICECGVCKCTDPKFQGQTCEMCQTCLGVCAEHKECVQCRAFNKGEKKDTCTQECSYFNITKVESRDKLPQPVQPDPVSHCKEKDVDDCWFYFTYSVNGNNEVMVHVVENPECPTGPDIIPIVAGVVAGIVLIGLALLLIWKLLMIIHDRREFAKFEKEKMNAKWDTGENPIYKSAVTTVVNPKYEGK
Integrin beta-1 (Homo sapiens) + Integrin alpha-4 (Homo sapiens), sequence (P13612 whole entry, looked up): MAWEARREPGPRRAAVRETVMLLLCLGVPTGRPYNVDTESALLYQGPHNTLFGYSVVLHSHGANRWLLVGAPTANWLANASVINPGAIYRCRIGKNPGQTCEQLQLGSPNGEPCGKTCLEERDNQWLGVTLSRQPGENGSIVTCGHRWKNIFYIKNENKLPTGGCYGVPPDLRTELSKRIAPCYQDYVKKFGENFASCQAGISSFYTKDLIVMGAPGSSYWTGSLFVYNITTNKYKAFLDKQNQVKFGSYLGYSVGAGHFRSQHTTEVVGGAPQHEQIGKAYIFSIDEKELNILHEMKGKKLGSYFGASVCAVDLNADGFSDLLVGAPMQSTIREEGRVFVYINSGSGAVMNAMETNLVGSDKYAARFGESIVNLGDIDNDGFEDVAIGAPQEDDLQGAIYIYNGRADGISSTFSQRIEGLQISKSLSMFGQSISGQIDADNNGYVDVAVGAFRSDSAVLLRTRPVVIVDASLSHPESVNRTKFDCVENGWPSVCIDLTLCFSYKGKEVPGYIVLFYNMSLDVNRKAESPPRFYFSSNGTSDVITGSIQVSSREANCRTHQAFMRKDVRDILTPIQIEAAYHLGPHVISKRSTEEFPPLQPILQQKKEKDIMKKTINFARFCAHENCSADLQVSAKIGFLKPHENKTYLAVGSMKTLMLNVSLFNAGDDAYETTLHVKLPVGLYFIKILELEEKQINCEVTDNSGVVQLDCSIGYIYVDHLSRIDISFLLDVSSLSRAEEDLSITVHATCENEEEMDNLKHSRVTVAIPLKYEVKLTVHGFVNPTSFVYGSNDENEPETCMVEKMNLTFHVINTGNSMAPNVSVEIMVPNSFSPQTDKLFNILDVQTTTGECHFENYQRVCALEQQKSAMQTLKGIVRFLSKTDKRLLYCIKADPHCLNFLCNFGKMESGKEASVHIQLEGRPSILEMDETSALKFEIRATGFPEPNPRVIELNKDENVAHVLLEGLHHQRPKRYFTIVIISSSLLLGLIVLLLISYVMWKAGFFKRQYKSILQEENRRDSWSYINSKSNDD
Beta-adrenergic receptor kinase 1 (Homo sapiens), sequence (P25098 whole entry, looked up): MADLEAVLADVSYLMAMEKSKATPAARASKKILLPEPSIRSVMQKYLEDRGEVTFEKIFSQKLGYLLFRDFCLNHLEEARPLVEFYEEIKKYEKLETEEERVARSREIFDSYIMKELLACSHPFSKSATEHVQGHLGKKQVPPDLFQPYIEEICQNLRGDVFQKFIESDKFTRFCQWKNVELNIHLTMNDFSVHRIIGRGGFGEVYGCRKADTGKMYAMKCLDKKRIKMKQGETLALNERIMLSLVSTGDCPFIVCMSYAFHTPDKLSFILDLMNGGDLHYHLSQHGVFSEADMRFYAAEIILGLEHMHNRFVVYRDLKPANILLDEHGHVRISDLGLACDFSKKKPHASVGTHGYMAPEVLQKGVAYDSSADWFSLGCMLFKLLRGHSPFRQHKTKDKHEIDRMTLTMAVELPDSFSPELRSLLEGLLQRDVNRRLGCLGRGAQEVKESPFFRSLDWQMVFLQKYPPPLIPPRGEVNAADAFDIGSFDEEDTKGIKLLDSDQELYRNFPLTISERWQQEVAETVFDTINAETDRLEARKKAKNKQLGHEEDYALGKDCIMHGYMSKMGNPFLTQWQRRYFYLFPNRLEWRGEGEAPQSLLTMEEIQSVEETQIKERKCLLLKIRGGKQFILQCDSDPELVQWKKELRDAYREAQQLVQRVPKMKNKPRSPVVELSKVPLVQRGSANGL
Beta-2 adrenergic receptor (Homo sapiens), sequence (P07550 whole entry, looked up): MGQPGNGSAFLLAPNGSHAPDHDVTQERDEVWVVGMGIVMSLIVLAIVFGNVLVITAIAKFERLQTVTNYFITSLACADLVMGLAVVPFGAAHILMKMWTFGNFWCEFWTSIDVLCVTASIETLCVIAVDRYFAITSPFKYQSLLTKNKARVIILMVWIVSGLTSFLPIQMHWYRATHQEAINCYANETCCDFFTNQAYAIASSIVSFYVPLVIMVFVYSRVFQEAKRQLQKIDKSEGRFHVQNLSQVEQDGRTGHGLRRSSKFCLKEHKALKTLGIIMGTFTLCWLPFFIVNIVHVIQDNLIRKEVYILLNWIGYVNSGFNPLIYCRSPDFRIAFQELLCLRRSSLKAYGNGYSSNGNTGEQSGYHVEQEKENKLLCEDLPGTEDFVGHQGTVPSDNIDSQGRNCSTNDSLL
AP-2 complex subunit beta (Homo sapiens), sequence (P63010 whole entry, looked up, the tested form may be a part, one chain of several): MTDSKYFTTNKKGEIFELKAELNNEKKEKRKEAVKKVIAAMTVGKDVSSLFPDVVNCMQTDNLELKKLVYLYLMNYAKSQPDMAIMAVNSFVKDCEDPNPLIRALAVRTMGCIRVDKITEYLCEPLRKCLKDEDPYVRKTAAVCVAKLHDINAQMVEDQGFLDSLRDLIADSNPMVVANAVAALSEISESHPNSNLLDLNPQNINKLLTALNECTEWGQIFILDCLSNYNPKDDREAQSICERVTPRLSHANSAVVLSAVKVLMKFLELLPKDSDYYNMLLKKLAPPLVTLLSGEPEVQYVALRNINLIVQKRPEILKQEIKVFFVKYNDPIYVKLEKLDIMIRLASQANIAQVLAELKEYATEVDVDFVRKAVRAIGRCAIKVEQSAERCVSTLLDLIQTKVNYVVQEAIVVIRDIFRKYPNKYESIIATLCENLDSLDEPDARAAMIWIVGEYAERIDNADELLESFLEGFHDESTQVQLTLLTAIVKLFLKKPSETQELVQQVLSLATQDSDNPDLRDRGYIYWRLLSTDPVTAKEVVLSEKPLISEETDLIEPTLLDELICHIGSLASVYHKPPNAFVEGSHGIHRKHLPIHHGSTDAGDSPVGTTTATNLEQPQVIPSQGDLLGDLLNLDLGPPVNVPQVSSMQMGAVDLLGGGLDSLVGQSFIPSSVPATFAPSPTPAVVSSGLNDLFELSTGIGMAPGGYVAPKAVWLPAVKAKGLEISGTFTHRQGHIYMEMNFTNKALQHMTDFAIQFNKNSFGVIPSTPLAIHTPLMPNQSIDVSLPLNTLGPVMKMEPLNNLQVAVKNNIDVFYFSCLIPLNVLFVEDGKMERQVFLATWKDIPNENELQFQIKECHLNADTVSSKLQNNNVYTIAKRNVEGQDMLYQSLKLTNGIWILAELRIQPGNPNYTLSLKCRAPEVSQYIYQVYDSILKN
ATP-binding cassette sub-family B member 6 (Homo sapiens), sequence (Q9NP58 whole entry, looked up): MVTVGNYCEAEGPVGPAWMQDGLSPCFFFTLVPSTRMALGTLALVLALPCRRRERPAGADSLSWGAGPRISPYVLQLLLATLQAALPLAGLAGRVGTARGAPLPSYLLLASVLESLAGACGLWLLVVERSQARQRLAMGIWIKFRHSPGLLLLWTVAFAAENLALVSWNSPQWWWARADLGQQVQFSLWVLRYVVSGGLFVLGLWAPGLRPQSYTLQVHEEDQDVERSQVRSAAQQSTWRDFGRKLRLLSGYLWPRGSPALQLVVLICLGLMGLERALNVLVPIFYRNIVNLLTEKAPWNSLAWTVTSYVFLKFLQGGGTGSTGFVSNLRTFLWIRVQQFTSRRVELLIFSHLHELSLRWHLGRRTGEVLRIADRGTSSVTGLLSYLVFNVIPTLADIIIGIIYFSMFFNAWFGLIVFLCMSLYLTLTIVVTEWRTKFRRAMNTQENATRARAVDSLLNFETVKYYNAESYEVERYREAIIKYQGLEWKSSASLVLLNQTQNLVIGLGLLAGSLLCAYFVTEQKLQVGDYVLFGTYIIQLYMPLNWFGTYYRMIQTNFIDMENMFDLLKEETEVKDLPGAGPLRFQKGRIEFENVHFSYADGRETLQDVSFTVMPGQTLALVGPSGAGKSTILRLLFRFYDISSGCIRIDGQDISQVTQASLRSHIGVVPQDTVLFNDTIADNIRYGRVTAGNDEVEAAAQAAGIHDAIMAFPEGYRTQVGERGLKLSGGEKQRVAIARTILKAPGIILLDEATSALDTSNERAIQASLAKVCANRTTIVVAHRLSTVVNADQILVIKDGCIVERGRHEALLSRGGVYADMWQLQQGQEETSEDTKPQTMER

SMILES | percent of DMSO control GFP [1] | GFP response vs DMSO [2] | percent response of DMSO control [3] | GFP response vs DMSO [4] | GFP response, % of DMSO [5] | double positive events [6] | vesicle binding response [6] | inhibition [7] | superoxide response (% of plate) [8] | aptamer binding inhibition [9] | response [10] | inhibition [11] | response [12] | binding (% of control) [13] | efflux inhibition (fraction of control) [14] | inhibition [15] | differentiation response [16]
COc1ccc(C(=O)NCCC2=CCCCC2)cc1[N+](=O)[O-] | 107% (inactive) | 104% (inactive) | 106% (inactive) | 114% (inactive) | 106% (inactive) | 62.5% | 194% (inactive) | 12.3% (inactive) | 99.5% (inactive) | 1% (inactive) | -5.02% (inactive) | 15.5% (inactive) | -2.15% (inactive) | 97.5% (inactive) | 1.08 (active) | 5% (inactive) | -3.11% (inactive)
CCOc1ccc(C(=O)NC(C)C2COc3ccccc3O2)cc1 (stereo not drawn) | 99.5% (inactive) | 104% (inactive) | 95.7% (inactive) | 110% (inactive) | 106% (inactive) | 61.2% | 111% (inactive) | 7.4% (inactive) | 108% (inactive) | 6% (inactive) | -18% (inactive) | -0.3% (inactive) | -8.02% (inactive) | 106% (inactive) | -0.17 (inactive) | 1% (inactive) | 4.86% (inactive)
COc1ccc(NC2=C(Cl)C(=O)N(c3ccccc3)C2=O)c(OC)c1 | 105% (inactive) | 110% (inactive) | 107% (inactive) | 106% (inactive) | 109% (inactive) | 60.1% | 159% (inactive) | -1.09% (inactive) | 94.5% (inactive) | 1% (inactive) | 1.18% (inactive) | 0.15% (inactive) | 1.06% (inactive) | 97% (inactive) | -0.25 (inactive) | -3% (inactive) | -4.57% (inactive)
CCN(CC)CC(=O)Nc1c(C)cccc1C | 106% (inactive) and 100% (inactive) | 109% (inactive) and 94.1% (inactive) | 101% (inactive) and 109% (inactive) | 105% (inactive) and 98.2% (inactive) | 107% (inactive) and 105% (inactive) | 65.6% and 64.5% | 12800% (inactive) | 6.4% (inactive) and 0.94% (inactive) | 87.6% (inactive) and 113% (inactive) | 5% (inactive) and 0% (inactive) | -4.24% (inactive) and -9.06% (inactive) | -9.42% (inactive) and -7.53% (inactive) | -5.61% (inactive) and -5.05% (inactive) | 94.5% (inactive) and 99.9% (inactive) | 0.05 (inactive) and -0.1 (inactive) | 10% (inactive) and 7% (inactive) | -8.8% (inactive) and -15.2% (inactive)
C#C[C@]1(O)CC[C@H]2[C@@H]3CCc4cc(OC)ccc4[C@H]3CC[C@@]21C | 103% (inactive) | 104% (inactive) | 102% (inactive) | 126% (inactive) | 115% (inactive) | 63.7% | 229% (inactive) | 3.14% (inactive) | 115% (inactive) | -1% (inactive) | -13.2% (inactive) | 31.4% (inactive) | 0.87% (inactive) | 108% (inactive) | -0.04 (inactive) | 5% (inactive) | -2.03% (inactive)
CNC(=O)Oc1ccc2c(c1)[C@]1(C)CCN(C)[C@@H]1N2C | 104% (inactive) | 102% (inactive) | 86% (inactive) | 112% (inactive) | 122% (inactive) | 62.8% | 183% (inactive) | 5.69% (inactive) | 98.7% (inactive) | 3% (inactive) | -21.5% (inactive) | -9.24% (inactive) | -0.59% (inactive) | 104% (inactive) | 0.12 (inactive) | 4% (inactive) | -4.99% (inactive)
COc1ccc(C2=C(CN(C)C)C(c3ccccc3)c3ccccc3O2)cc1 (stereo not drawn) | 102% (inactive) | 105% (inactive) | 96.6% (inactive) | 92% (inactive) | 99.7% (inactive) | 61.4% | 6270% (inactive) | 3.7% (inactive) | 102% (inactive) | -2% (inactive) | 10.4% (inactive) | 12.1% (inactive) | -5.6% (inactive) | 104% (inactive) | -0.14 (inactive) | 7% (inactive) | 0.24% (inactive)
CCN(CC)CCNC(=O)c1ccc(NC(C)=O)cc1 | 99.4% (inactive) | 108% (inactive) and 103% (inactive) | 101% (inactive) | 89.4% (inactive) and 90.7% (inactive) | 99.2% (inactive) and 100% (inactive) | 63.2% and 61.4% | 4990% (inactive) and 247% (inactive) | 1.62% (inactive) and -0.45% (inactive) | 100% (inactive) and 103% (inactive) | 3% (inactive) and -3% (inactive) | -11.2% (inactive) and -2.15% (inactive) | -11.4% (inactive) and 6.7% (inactive) | -1.96% (inactive) and 1.62% (inactive) | 95.9% (inactive) and 97.4% (inactive) | 0.02 (inactive) and -0.04 (inactive) | -3% (inactive) and 3% (inactive) | -6.6% (inactive) and 20.8% (inactive)
O=C1NC(=O)C(c2ccccc2)(c2ccccc2)N1 | 102% (inactive) | 107% (inactive) | 93.9% (inactive) | 93.3% (inactive) | 99.6% (inactive) | 58.7% and 60.5% | 114% (inactive) and 142% (inactive) | 20.4% (inactive) and -2.11% (inactive) | 102% (inactive) and 98.5% (inactive) | -2% (inactive) and 2% (inactive) | 5.51% (inactive) | 1.12% (inactive) and -5.85% (inactive) | 8.2% (inactive) and -0.2% (inactive) | 97% (inactive) and 99.3% (inactive) | -0.44 (inactive) and 0.29 (inactive) | 11% (inactive) and 12% (inactive) | -0.18% (inactive) and -8.27% (inactive)
